In PubChem BioAssay (NCATS):
Several values for one entry are separate records, joined by “and”; a condition that tells them apart may be missing. Equal values may be shown once. Values without a mark were called inactive. Records with an inconclusive call do not appear. Where a call stands in place of a potency, no number is given. Activity calls are given as the source filed them. Unless noted, calls come from the whole dose curve; as a rule, active = well fitted curve in the direction sought with a large enough effect; inconclusive = small, poorly fitted or top-dose-only effect, or another doubt; inactive = no such curve, though single readings can be large; an effect the other way counts as inactive or inconclusive.

Key:
[1] = qHTS to identify inhibitors of the type 1 interferon - major histocompatibility complex class I in skeletal muscle: primary screen against the NCATS LOPAC collection (AID 1347405);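 note: human myoblasts with HiBiT tag on endogenous HLA-B stimulated by IFN-beta; lytic HiBiT luminescence reporting HLA-B protein level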; note: potency is the fitted concentration of half-maximal effect
Outline: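 First, engineered myoblasts carrying HLA-B-HiBiT were seeded in medium lacking dexamethasone with 4 ng/ml IFN-beta. After 1 hr, compounds were pinned in (top 46 uM final, 7 points). After 24 hrs at 37 C, luminescence was measured following 10 min lysis.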

[2] = qHTS for inhibitors of adenylyl cyclases using a fission yeast platform: a pilot screen against the NCATS LOPAC library (AID 1347410)
Outline: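 GFP from fbp1-GFP reporter, read by Acumen laser cytometry, indicates AC inhibition in fission yeast expressing AC9, GNAS and PDE4D2. Cells grown 18 h in the dark at 30C with compounds, final up to 57 uM.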

[3] = molecular target: Protein phosphatase 1D (Homo sapiens) (UniProt O15297); test: RapidFire Mass Spectrometry qHTS Assay for Modulators of WT P53-Induced Phosphatase 1 (WIP1) (AID 1347424); note: series mostly up to about 63 µM
Outline: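 RapidFire MS readout of dephosphorylated VEPPL-S-QETFS product, with 1 uM isotope-labelled peptide standard. Reaction: 10 nM WIP1, 2 uM phosphopeptide substrate, 5 min, room temperature, after 1 h compound preincubation; stopped with 0.5% formic acid.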

[4] = molecular target: Protein phosphatase 1D (Homo sapiens) (UniProt O15297); test: Rhodamine-PBP qHTS Assay for Modulators of WT P53-Induced Phosphatase 1 (WIP1) (AID 1347425)
Outline: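 Steps: enzyme with Rh-PBP sensor and compounds, room-temperature incubation of 1 hr, baseline read, addition of VEPPL-pS-QETFS (10 uM final), kinetic fluorescence reads at 525/598 nm. Activity equals final minus baseline signal.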

[5] = molecular target: Calcium and integrin-binding protein 1 (Homo sapiens) (UniProt Q99828); test: Confirmatory qHTS for Identification of Calcium Integrin Binding Protein 1 (CIB1) Competitor (AID 1508617); note: nearly all actives have a fitted effect of over 65% in size
Outline: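 Binding competition between test compounds and fluorescent alphaIIb peptide for 1 uM CIB1-GST is monitored by FP at 480/540 nm. Final compound range is up to 114 uM; unlabeled peptide serves as reference competitor.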

[6] = molecular target: Calcium and integrin-binding protein 1 (Homo sapiens) (UniProt Q99828); test: Validation qHTS for Identification of Calcium Integrin Binding protein 1 (CIB1) Competitor (AID 1508618)
Outline: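 In this qHTS validation, the LOPAC set (up to 114 uM) was tested for blocking CIB1 binding to a fluorescein-tagged alphaIIb peptide, with FP detection at 480/540 nm.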

[7] = molecular target: Calcium and integrin-binding protein 1 (Homo sapiens) (UniProt Q99828); test: Primary qHTS for Identification of Calcium Integrin Binding Protein 1 (CIB1) Competitor (AID 1508620); note: potency is the fitted concentration of half-maximal effect
Outline: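 Fluorescence polarization competition: GST-tagged CIB1 (1 uM final) preincubated with compound 15 min at room temperature, then FITC-labelled alphaIIb peptide (100 nM final) added. After 15 min at room temperature, polarization read at Ex 480/Em 540.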

[8] = Primary qHTS for small molecule stabilizers of the endoplasmic reticulum resident proteome: Secreted ER Calcium Modulated Protein (SERCaMP) assay (AID 1508630)
Outline: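 The SH-SY5Y reporter protocol was run at 3 concentrations up to 38.3 uM (primary) or 11 concentrations (follow-up): 16 h compound, 100 nM thapsigargin for 4 h, then extracellular luciferase luminescence.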

[9] = molecular target: Cytochrome P450 2D6 (Homo sapiens) (UniProt P10635); test: Cytochrome P450 family 2 subfamily D member 6 (CYP2D6) small molecule antagonists: luciferase biochemical (cell-free) qHTS assay (AID 1645840; active = well fitted curve in the direction sought with a large enough effect in the repeat runs; an effect the other way counts as inactive or inconclusive; note: nearly all actives have a fitted effect of over 55% in size; note: potency is the fitted concentration of half-maximal effect)
Outline: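 P450-Glo CYP2D6 system: proluciferin substrate converted by enzyme to luciferin, read by luminescence proportional to activity. Enzyme-substrate mix with compound 10 min at room temperature, then NADPH regeneration 1 h before detection reagent.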

[10] = molecular target: Papain (Carica papaya) (UniProt P00784); test: Primary qHTS assay for inhibitors of the protease papain (AID 1645873);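 note: papain turnover of Z-FR-AMC read as the AMC fluorescence gain over 10 min; series mostly up to about 50 µM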
[11] = qHTS to identify inhibitors of the type 1 interferon - major histocompatibility complex class I in skeletal muscle: primary screen against the NCATS Pharmaceutical Collection (AID 1347407);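 note: luminescence of HiBiT knocked into endogenous HLA-B as interferon-induced MHC class I level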
Outline: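 Compounds […] were added to CRISPR-engineered HLA-B-HiBiT C25cl48 human myoblasts with 4.0 ng/ml IFN-beta. After 24 hrs at 37 C, cells were lysed and HiBiT luminescence measured.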

[12] = Primary qHTS for inhibitors of La Crosse Virus (LACV) - induced cell death in SH-SY5Y cells (AID 1508616);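 note: top concentration of the series differs between compounds; higher means more rescue of cells from virus-induced death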
Outline: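 SH-SY5Y, 6000 cells/well; cpd via pin tool in DMSO; LACV 0.01 MOI; 6 d 37C 5% CO2; ATPLite, 5 min RT; luminescence normalized to ±virus DMSO controls.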

[13] = A High-Content qHTS Against Drug Library for the Identification of Small Molecules that Inhibit DYT1 Early Onset Primary Dystonia-Associated Cell Pathology (AID 1645839; calls by dose curve; note: series mostly up to about 46 µM)
Outline: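 Cells were seeded and left for 24 h, then dosed with compound alongside tetracycline induction of mutant EGFP-TorsinA. They were incubated for 48 h, fixed in 4% paraformaldehyde, permeabilized and imaged for mislocalization (%pathology) and cell count.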

[14] = molecular target: Cytochrome P450 2C9 (Homo sapiens) (UniProt P11712); test: Cytochrome P450 family 2 subfamily C member 9 (CYP2C9) small molecule antagonists: luciferase biochemical (cell-free) qHTS assay (AID 1645842; active = well fitted curve in the direction sought with a large enough effect in the repeat runs; an effect the other way counts as inactive or inconclusive; note: nearly all actives have a fitted effect of over 55% in size; note: potency is the fitted concentration of half-maximal effect)
Outline: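 P450-Glo CYP2C9 system: proluciferin substrate with enzyme in mix containing 0.4% BSA, 10 min at room temperature, then NADPH regeneration solution added and incubated 1 h at 37C. Detection reagent stopped reaction; luminescence read after 20 min as RLU.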

[15] = Validation qHTS assay for inhibitors of Activation Induced Cytidine Deaminase (AID): UDG Counterscreen signal (AID 1347427)
Outline: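 Fluorescence at 560 nm excitation, 665 nm emission reports UDG signal after 250 mM NaOH (2x) addition and 30 min. Enzymes (AID 1 uM, UDG 2 U/mL, at 4/3x) preincubated 10 min with compound, then 4 h with 4x 250 nM DJC20/DJC23 substrate at room temperature.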

[16] = molecular target: Single-stranded DNA cytosine deaminase (Homo sapiens) (UniProt Q9GZX7); test: Validation qHTS assay for inhibitors of Activation Induced Cytidine Deaminase (AID): AID signal (AID 1347429)
Outline: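 Steps: dispense AID with UDG; pin-transfer compound up to 114 uM final; add DJC20/DJC23 substrate and hold 4 hr at room temperature; add NaOH, hold 30 min; read FRET signal (540/590 nm).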

[17] = Counterscreen qHTS for small molecule stabilizers of the endoplasmic reticulum resident proteome: GLuc-NoTag assay (AID 1508627); note: potency is the fitted concentration of half-maximal effect
Outline: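 Counterscreen line: SH-SY5Y-GLuc-NoTag. Seed, 5 h; compound, 19 h; thapsigargin 100 nM, 4 h; 37C/5% CO2. Readout: secreted GLuc luminescence, coelenterazine 0.07x final, no lysis.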

[18] = Cell Viability qHTS for small molecule stabilizers of the endoplasmic reticulum resident proteome (AID 1508629); conditions: cell viability counter-screen, 100 nM thapsigargin for final 4 h;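 note: human SH-SY5Y neuroblastoma cells carrying the GLuc-SERCaMP reporter; compound exposure about 46 h in total before the viability read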

Cytochrome P450 2C9 (Homo sapiens), sequence (P11712 whole entry, looked up): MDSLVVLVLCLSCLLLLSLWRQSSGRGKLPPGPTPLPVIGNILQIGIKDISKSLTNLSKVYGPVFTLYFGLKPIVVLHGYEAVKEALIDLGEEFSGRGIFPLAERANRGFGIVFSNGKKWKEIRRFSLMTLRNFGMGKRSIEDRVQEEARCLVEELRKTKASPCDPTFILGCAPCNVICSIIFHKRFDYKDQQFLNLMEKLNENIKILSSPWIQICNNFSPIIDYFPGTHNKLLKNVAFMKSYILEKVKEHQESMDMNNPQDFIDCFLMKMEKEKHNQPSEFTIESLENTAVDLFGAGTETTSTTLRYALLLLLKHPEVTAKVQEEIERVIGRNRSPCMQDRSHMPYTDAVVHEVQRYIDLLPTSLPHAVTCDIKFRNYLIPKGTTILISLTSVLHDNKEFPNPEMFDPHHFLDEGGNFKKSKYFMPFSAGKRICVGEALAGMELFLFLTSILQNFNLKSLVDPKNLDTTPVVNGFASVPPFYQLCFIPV
Single-stranded DNA cytosine deaminase (Homo sapiens), sequence (Q9GZX7 whole entry, looked up): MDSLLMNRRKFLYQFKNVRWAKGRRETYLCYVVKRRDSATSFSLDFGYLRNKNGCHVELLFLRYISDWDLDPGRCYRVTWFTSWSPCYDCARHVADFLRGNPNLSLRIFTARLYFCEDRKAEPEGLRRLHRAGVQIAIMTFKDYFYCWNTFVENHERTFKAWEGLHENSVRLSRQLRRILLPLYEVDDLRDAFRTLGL
Cytochrome P450 2D6 (Homo sapiens), sequence (P10635 whole entry, looked up): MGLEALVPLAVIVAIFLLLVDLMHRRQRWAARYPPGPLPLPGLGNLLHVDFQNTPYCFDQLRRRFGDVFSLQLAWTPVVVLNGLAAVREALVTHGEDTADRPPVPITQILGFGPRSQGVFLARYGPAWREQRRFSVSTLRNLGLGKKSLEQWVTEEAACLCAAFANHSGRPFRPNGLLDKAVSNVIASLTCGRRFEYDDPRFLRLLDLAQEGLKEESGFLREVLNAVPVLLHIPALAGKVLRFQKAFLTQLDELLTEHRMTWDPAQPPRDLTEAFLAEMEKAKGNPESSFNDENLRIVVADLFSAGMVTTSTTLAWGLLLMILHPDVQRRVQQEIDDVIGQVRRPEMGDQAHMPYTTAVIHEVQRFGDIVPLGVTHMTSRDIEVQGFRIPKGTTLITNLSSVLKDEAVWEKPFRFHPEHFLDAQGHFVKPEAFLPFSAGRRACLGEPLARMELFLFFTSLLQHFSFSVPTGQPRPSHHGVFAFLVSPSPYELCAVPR
Calcium and integrin-binding protein 1 (Homo sapiens), sequence (Q99828 whole entry, looked up): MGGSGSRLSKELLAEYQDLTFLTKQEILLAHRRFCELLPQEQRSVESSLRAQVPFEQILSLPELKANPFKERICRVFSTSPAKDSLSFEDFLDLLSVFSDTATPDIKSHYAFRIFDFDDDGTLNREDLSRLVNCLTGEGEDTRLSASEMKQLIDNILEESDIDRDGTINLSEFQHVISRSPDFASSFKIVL
Papain (Carica papaya), sequence (P00784 whole entry, looked up): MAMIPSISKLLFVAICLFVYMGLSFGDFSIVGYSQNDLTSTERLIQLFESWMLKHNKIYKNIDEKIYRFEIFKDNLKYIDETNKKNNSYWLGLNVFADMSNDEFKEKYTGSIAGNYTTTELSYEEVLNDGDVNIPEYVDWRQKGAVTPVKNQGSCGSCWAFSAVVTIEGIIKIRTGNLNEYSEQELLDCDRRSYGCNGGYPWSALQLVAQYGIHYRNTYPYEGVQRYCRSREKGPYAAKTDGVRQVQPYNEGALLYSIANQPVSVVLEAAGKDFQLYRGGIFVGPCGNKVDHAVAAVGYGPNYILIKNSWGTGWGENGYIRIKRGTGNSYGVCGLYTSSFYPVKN
Protein phosphatase 1D (Homo sapiens), sequence (O15297 whole entry, looked up): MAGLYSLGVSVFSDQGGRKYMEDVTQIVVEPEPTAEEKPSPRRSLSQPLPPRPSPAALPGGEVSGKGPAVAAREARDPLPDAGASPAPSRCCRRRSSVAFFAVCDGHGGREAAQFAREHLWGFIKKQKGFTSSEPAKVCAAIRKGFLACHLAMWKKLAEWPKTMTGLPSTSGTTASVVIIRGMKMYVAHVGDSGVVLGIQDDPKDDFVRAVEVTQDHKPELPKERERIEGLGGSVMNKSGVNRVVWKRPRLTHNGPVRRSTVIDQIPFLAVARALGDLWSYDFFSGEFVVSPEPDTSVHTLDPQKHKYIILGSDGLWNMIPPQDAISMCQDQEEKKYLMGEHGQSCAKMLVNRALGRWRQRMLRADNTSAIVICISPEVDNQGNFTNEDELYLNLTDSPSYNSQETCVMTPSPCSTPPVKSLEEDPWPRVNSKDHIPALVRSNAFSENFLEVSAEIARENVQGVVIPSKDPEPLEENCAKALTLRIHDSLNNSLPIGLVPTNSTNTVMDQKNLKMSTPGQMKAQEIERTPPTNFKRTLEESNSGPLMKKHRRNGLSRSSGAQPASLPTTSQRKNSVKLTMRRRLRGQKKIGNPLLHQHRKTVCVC

| SMILES | Potency [1] | outcome [2] | Potency [3] | outcome [4] | outcome [5] | outcome [6] | Potency [7] | Potency [8] | Potency [9] | Potency [10] | Potency [11] | Potency [12] | Potency [13] | Potency [14] | outcome [15] | Potency [16] | Potency [17] | max response [18] [%] |
| --- | --- | --- | --- | --- | --- | --- | --- | --- | --- | --- | --- | --- | --- | --- | --- | --- | --- | --- |
| C[n+]1cc2c3c(ccc2c2ccc4cc5c(cc4c21)OCO5)OCO3 | 1.78 µM (active) | inactive | inactive | inactive | inactive | inactive | 14.1 µM (active) | inactive | 6.74 µM (active) | inactive | – | – | – | – | – | – | – | – |
| CCCCOCCOCCOCc1cc2c(cc1CCC)OCO2 | – | – | inactive | inactive | – | – | inactive | inactive | 1.56 µM (active) and 1.74 µM (active) | – | inactive | inactive | inactive | 340 nM (active) and 123 nM (active) | – | – | – | – |
| CCn1ccnc1CC1COc2ccccc2O1 (stereo not drawn) | inactive | – | inactive | inactive | – | inactive | inactive | inactive | 1.74 µM (active) | inactive | inactive | inactive | – | inactive | inactive | – | – | – |
| C[C@]12C=CC(=O)C=C1CC[C@H]1[C@@H]3C[C@@H](O)[C@](O)(C(=O)CO)[C@@]3(C)C[C@H](O)[C@@]12F | – | – | – | inactive | – | – | – | inactive | inactive | inactive | – | inactive | inactive | inactive | inactive | inactive | – | – |
| NC(N)=N/N=C/c1c(Cl)cccc1Cl | inactive | inactive | inactive | inactive | – | inactive | inactive | inactive | 9.77 µM (active) | inactive | – | inactive | – | inactive | inactive | – | – | – |
| COc1cc(C(=O)OCCCN2CCCN(CCCOC(=O)c3cc(OC)c(OC)c(OC)c3)CC2)cc(OC)c1OC | – | inactive | inactive | – | – | inactive | inactive | – | – | inactive | – | inactive | – | – | inactive | inactive | inactive | -32.9 |
| COCCOC(=O)C1=C(C)NC(C)=C(C(=O)OC(C)C)C1c1cccc([N+](=O)[O-])c1 (stereo not drawn) | – | – | inactive | inactive | – | inactive | inactive | inactive | – | inactive | inactive | inactive | – | – | inactive | – | – | – |
| CCCC(C(=O)OCCN(CC)CC)(c1ccccc1)c1ccccc1 | – | – | inactive | inactive | – | – | inactive | – | 0.0347 µM (active) | inactive | inactive | inactive | – | 6.17 µM (active) | inactive | inactive | 17.8 µM (active) | – |
| COCCCC/C(=N\OCCN)c1ccc(C(F)(F)F)cc1 | inactive | inactive | – | inactive | – | inactive | inactive | – | 0.977 µM (active) | inactive | – | inactive | – | 11 µM (active) | inactive | inactive | – | – |
| COC(=O)[C@H]1[C@H]2C[C@@H]3c4[nH]c5cc(OC)ccc5c4CCN3C[C@H]2C[C@@H](OC(=O)c2cc(OC)c(OC)c(OC)c2)[C@@H]1OC | – | inactive | inactive | inactive | – | inactive | inactive | – | 15.5 µM (active) | – | inactive | inactive | – | – | inactive | – | – | – |
| Cc1nc2sccn2c(=O)c1CCN1CCC(=C(c2ccc(F)cc2)c2ccc(F)cc2)CC1 | inactive | – | inactive | inactive | – | – | inactive | – | 3.09 µM (active) | inactive | inactive | inactive | – | – | inactive | – | inactive | -2.38 |
| CC(C)(C)c1ccc(C(=O)CCCN2CCC(OC(c3ccccc3)c3ccccc3)CC2)cc1 | – | – | inactive | inactive | – | inactive | inactive | inactive | – | inactive | inactive | inactive | – | – | inactive | inactive | – | – |
